Assay outcomes: PubChem BioAssay, National Center for Advancing Translational Sciences (NCATS)
Hits are enriched below; roughly 2.8% of the tested compounds scored in any of these assays.
POLI inh – blocks human DNA polymerase iota activity. Q9UNA4. Pol iota fluorescent replication assay, 10 min. Potency, µM (highest dose often 115 µM), inactives show at the top dose activity, negative = inhibition, hits mostly inhibitors. actives 1% (n = 390,000). AID 588590; further: potency means the concentration at half of the fitted maximal effect
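Pol iota at 10 nM preincubated 15 min with compounds at room temperature; reaction started with fluorescent substrate, 50 nM final. Fluorescence read kinetically at 0 and 10 min; buffer-only wells as negative control.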
Pol kappa inh-1 – blocks human DNA polymerase kappa activity. purified Pol kappa, fluorescent DNA synthesis assay, 10 min. AID 588579. actives 0.53% (n = 400,000). Potency, µM (highest dose often 107 µM), for the others: top-dose activity, negative = inhibition, usual class: inhibitors; further: potency means the concentration at half of the fitted maximal effect; on the % scale 0 is the no-effect control and ±100 the full control effect
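50 nM final substrate added after 15 min RT preincubation of 10 nM Pol kappa with compound; fluorescence read at 0 and 10 min.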
POLB inh – inhibitors of human DNA polymerase beta. P06746. actives 1.3% (n = 340,000). Pol beta primer extension/strand displacement, fluorescence kinetic. Potency, µM (titrated, usually from 114 µM), for the others: at the highest dose activity change, negative = inhibition, most hits filed as inhibitors; further: potency means the concentration at half of the fitted maximal effect; on the % scale 0 is the no-effect control and ±100 the full control effect
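Homogeneous kinetic assay of primer extension and strand displacement by 10 nM Pol beta, preincubated 15 min at room temperature with compound before 50 nM substrate (final) was added. Read at 0 and 10 min; four-parameter Hill fit.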
PI5P4K alpha inh – inhibitors of human PI5P4K alpha. max response, %. actives 1.2% (n = 330,000). AID 652105. PI5P4Kalpha enzyme, ADP-Glo luminescence, 60 min; active compounds read low. P48426; active means max response of -50% or lower; inconclusive means between -30% and -50%; inactive means -30% or higher; further: value at the top dose of about 77 µM; on the % scale 0 is the no-effect control and ±100 the full control effect
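Single end-point luminescence (ADP-Glo) quantified ADP from PI5P4Kalpha turnover; ATP 5 microM final, 1 h at RT, 0.1% CHAPS and 0.28 mM EGTA in HEPES pH 7.4.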
WRN helicase inh-1 – WRN helicase (human) inhibition | Q14191 | WRN helicase unwinding, fluorescent forked duplex, kinetic | Potency, µM (highest dose often 114 µM), for inactives: at the highest dose activity change, negative = inhibition, usual class: inhibitors | actives 0.46% (n = 360,000); further: potency means the concentration at half of the fitted maximal effect; on the % scale 0 is the no-effect control and ±100 the full control effect; nearly all actives have a fitted effect of over 55% in size
Target sequence (Q14191 whole entry, looked up): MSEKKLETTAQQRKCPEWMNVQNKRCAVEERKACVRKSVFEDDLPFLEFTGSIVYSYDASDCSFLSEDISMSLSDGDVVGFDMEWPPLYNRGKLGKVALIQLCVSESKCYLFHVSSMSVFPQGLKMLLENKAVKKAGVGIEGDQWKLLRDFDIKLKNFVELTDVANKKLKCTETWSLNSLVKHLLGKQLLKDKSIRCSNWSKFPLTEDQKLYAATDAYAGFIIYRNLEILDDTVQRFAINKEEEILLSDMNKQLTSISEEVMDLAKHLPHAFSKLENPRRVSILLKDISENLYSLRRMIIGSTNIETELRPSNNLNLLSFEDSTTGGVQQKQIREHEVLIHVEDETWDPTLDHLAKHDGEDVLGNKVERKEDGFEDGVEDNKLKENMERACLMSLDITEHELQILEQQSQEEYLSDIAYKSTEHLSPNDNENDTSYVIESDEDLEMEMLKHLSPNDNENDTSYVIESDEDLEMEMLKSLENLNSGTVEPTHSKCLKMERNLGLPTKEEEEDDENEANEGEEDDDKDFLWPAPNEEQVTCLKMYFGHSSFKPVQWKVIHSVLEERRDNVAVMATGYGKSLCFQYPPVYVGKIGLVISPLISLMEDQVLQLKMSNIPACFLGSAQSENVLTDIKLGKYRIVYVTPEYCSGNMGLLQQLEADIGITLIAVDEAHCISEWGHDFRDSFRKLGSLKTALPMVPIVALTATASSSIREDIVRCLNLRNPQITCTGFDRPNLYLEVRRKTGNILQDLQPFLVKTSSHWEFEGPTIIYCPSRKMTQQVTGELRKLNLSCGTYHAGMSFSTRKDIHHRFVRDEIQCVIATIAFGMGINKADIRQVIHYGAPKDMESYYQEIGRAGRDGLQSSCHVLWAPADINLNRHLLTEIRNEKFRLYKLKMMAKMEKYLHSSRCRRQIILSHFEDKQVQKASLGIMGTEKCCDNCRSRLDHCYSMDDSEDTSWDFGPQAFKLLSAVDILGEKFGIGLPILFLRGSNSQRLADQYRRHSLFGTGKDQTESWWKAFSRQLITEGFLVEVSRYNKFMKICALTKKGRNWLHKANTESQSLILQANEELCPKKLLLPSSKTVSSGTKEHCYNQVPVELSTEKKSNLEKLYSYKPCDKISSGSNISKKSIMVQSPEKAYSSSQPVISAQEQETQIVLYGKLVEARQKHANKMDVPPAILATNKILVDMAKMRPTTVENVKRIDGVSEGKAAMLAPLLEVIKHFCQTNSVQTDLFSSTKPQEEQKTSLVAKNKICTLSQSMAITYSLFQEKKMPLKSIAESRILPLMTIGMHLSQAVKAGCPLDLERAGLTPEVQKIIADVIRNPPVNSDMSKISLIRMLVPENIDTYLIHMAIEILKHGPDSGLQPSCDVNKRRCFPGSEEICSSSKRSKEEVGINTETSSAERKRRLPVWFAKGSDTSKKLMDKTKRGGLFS
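Screening of the MLSMR collection measured strand separation of a quenched forked DNA duplex (100 nM) by 20 nM WRN with 2 mM ATP, all final. Compounds were preincubated with enzyme 15 min at room temperature.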
Pol eta inh-1 – blocks human DNA polymerase eta activity; actives 1.2% (n = 390,000); Q9Y253; Potency, µM (top dose mostly 114 µM), for inactives: at the highest dose activity change, negative = inhibition, most hits filed as inhibitors; recombinant Pol eta, fluorescent DNA replication assay; further: potency means the concentration at half of the fitted maximal effect; on the % scale 0 is the no-effect control and ±100 the full control effect
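Fluorescent replication assay: 50 nM final substrate added after a 15 min room-temperature compound preincubation with 10 nM enzyme. Signal taken at 0 min and again at 10 min.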
BAZ2B confirm – confirmation of human BAZ2B bromodomain inhibitors | shares compounds with Pol kappa inh-1 | AlphaScreen BAZ2B / biotin-H3K14Ac peptide displacement | Potency, µM, hits mostly inhibitors | actives 100% (n = 25); calls by dose curve
BAZ2B bead ctr – interferes with AlphaScreen signal in BAZ2B counterscreen; Potency, µM (doses to about 57.1 µM), for the others: at the top dose activity change, negative = inhibition, actives largely listed as inhibitors; 25 tested, under 10 active; AlphaScreen biotin-His6 peptide bead counterscreen, signal decrease; shares compounds with Pol kappa inh-1;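 active means clear concentration-dependent signal drop in the bead assay lacking the target, so a primary-screen artifact; inconclusive means weak, partial or single-dose response; inactive means no response, so a real primary hit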
PGK validate – validation of Trypanosoma brucei phosphoglycerate kinase inhibitors; shares compounds with Pol kappa inh-1; TbPGK coupled GAPDH assay, Kinase-Glo luminescence; Potency, µM (highest dose often 57.5 µM), for the others: top-dose activity change, negative = inhibition, usual class: inhibitors; actives 79% (n = 500); AID 686980; further: potency means the concentration at half of the fitted maximal effect; on the % scale 0 is the no-effect control and ±100 the full control effect; nearly all actives have a fitted effect of over 65% in size
Pol iota confirm – Confirm cherry-picked inhibitors of human polymerase iota. shares compounds with Pol kappa inh-1. Pol iota primer extension, TAMRA/BHQ fluorescence. Potency, µM, most hits filed as inhibitors. actives 77% (n = 1,500); further: potency means the concentration at half of the fitted maximal effect
Pol kappa inh-2 – Pol kappa (human) inhibition, cherry-pick confirmation; AID 720501; shares compounds with Pol eta inh-1; actives 76% (n = 920); Potency, µM, usual class: inhibitors; purified Pol-kappa, fluorescent strand-displacement substrate; further: potency means the concentration at half of the fitted maximal effect
Pol eta inh-2 – Pol eta (human) inhibition, cherry-pick confirmation; shares compounds with Pol eta inh-1; Pol eta primer extension, TAMRA/BHQ fluorescence, 10 min; Potency, µM, hits mostly inhibitors; actives 64% (n = 2,600); AID 720502; further: potency means the concentration at half of the fitted maximal effect
WRN helicase inh-2 – confirmation of human WRN helicase inhibitors | shares compounds with WRN helicase inh-1 | WRN helicase DNA unwinding, fluorescence kinetic | Potency, µM (doses to about 57.1 µM), for the others: at the top dose activity, negative = inhibition, hits mostly inhibitors | actives 63% (n = 610) | AID 720497; further: potency means the concentration at half of the fitted maximal effect; nearly all actives have a fitted effect of over 65% in size
TO displacement – counter-screen for WRN helicase inhibitors: DNA binding; shares compounds with WRN helicase inh-1; thiazole orange DNA binding displacement, fluorescence; Potency, µM (series often up to 57.1 µM), for inactives: at the top dose activity change, negative = inhibition, actives largely listed as inhibitors; actives 10% (n = 610); AID 720499;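 further: drop in dye fluorescence marks compound binding to DNA; potency means the concentration at half of the fitted maximal effect; on the % scale 0 is the no-effect control and ±100 the full control effect; nearly all actives have a fitted effect of over 60% in size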
BLM counter – blocks human BLM helicase in WRN counterscreen; actives 60% (n = 610); AID 720503; Potency, µM (series often up to 57.1 µM), for the others: at the top dose activity change, negative = inhibition, actives largely listed as inhibitors; shares compounds with WRN helicase inh-1; Recombinant BLM helicase DNA unwinding, red fluorescence; further: potency means the concentration at half of the fitted maximal effect; nearly all actives have a fitted effect of over 60% in size
The depositor's hits bear a star; ? = inconclusive; / = not tested or not shown; [ ] = dose if it differs, or a comment. Unless noted, the call rests on the fitted dose curve; in most records, active means well fitted curve in the direction sought with a large enough effect; inconclusive means small, poorly fitted or top-dose-only effect, or another doubt; inactive means no such curve, though single readings can be large; an effect the other way counts as inactive or inconclusive.

SMILES	POLI inh	Pol kappa inh-1	POLB inh	PI5P4K alpha inh	WRN helicase inh-1	Pol eta inh-1	Pol iota confirm	Pol eta inh-2	others
O=C(O)c1ccccc1-c1ccc(C=C2C(=O)N(c3ccccc3)C(=S)N(c3ccccc3)C2=O)o1	?	?	45µM*	?	?	18µM*	/	34*	Pol kappa inh-2=17*
CCCCn1c(NC(=O)c2ccc(Br)o2)c(C(=O)OCC)c2nc3ccccc3nc21	?	-10%	?	1	?	22µM*	42*	19*
CCCCn1nnnc1C(c1cccs1)N1CCC2(CC1)C(=O)NCN2c1ccccc1 (centres undefined)	/	/	/	-1	-2%	/	/	/
CCOc1ccc(N2C(=O)NC(=O)/C(=C\c3ccccc3[N+](=O)[O-])C2=O)cc1	?	-14%	-11%	?	-6%	2%	/	/
Cc1cccc(N2C(=O)NC(=O)/C(=C\c3cc(C)n(-c4sc5c(c4C#N)CCCC5)c3C)C2=O)c1C	20µM*	-21%	?	-29	?	20µM*	/	30*
Cn1cccc1/C=C1/C(=O)NC(=S)N(Cc2ccc(F)cc2)C1=O	20µM*	?	?	-94*	56µM*	13µM*	21*	11*
O=[N+]([O-])c1ccc(N2CCCCCC2)c2nonc12	28µM*	?	20µM*	-3	22µM*	?	/	60*
COc1cccc2c1C(=O)c1c(O)c3c(c(O)c1C2=O)CC(O)(C(C)=NO)CC3OC1CC(N)C(O)C(C)O1 (centres undefined)	79µM*	?	/	1	2.7µM*	18µM*	21*	43*	WRN helicase inh-2=22µM*;TO displacement=163%;BLM counter=22µM*
CC(C)C[C@H]1C(=O)N2CCCC2[C@]2(O)O[C@](NC(=O)[C@@H]3C=C4c5cccc6[nH]c(Br)c(c56)C[C@H]4N(C)C3)(C(C)C)C(=O)N12 (some centres undefined)	-11%[58.9 µM]	-7%[19.4 µM]	-7%[57.1 µM]	/	/	-10%[57.1 µM]	/	/
O=[N+]([O-])c1ccc(Sc2nc3ccccc3o2)c([N+](=O)[O-])c1	11µM*	-4%	5%	/	?	50µM*	/	?
CC(=O)OC1C(O)C2=C3C4(C)C1C(C)(C)C(=O)CC4C3(O)C(OC(C)=O)C1(CC1C)C2=O (centres undefined)	/	/	/	-6	3%	/	/	/
CCOC(=O)C(SP(=S)(OC)OC)c1ccccc1 (centres undefined)	/	-16%[60.1 µM]	/	/	/	/	/	/
CCC(C)n1c(=O)[nH]c(C)c(Br)c1=O (centres undefined)	/	12%[60.1 µM]	/	/	/	/	/	/
Cc1cc(/C=C2\C(=O)NC(=O)N(c3ccccc3F)C2=O)c(C)n1-c1cc(C(=O)O)cc(C(=O)O)c1	?	?	10µM*	-78*	40µM*	3.2µM*	19*	7.6*	PGK validate=?;WRN helicase inh-2=?;TO displacement=-8%;BLM counter=-4%
O=C1C=C(N2CC2)c2ccccc2C1=O	/	/	/	-66*	45µM*	8.9µM*	47*	30*
COc1ccc(CN2C(=O)NC(=O)/C(=C/c3ccoc3)C2=O)cc1	10µM*	20µM*	10µM*	-71*	40µM*	20µM*	19*	27*	PGK validate=4.6µM*;WRN helicase inh-2=7.6µM*;TO displacement=-3%;BLM counter=2.4µM*
C[n+]1c(-c2ccccc2)c2cc(N)ccc2c2ccc(N)cc21	8.9µM*	25µM*	25µM*	-22	2.7µM*	?	17*	67*	Pol kappa inh-2=2.4*
COC(=O)C1=C(c2ccc(F)cc2OCc2ccccc2)C[C@@H]2CC[C@H]1N2C(=O)NCc1ccccc1	12%	-19%	/	-1	-6%	-19%	/	/
Cc1ccc2c(c1Cl)NC(C(=O)O)C1CC(Sc3ccccc3[N+](=O)[O-])C(Cl)C21 (centres undefined)	?	?	?	?	-9%[11.6 µM]	45µM*	/	?
CN(CC(=O)O)C(=O)[C@H](Cc1ccccc1)NC(=O)[C@@H](CCCN=C(N)N)NC(=O)[C@@H](N)Cc1ccc(O)cc1	/	14%[60.1 µM]	/	/	/	/	/	/
O=C(O)Cn1cc(/C=C2\C(=O)NC(=O)N(Cc3ccco3)C2=O)c2ccccc21	4.5µM*	20µM*	10µM*	?	40µM*	1.6µM*	3.4*	4.8*	PGK validate=8.2µM*
CC(C)CN1CC[C@@]2(CCCN(C(=O)Oc3ccccc3)C2)C1	/	-4%[60.1 µM]	/	/	/	/	/	/
O=C1NC(=O)N(Cc2ccco2)C(=O)/C1=C/c1cccn1CCOc1ccccc1Cl	11µM*	?	25µM*	-52*	?	14µM*	67*	30*	Pol kappa inh-2=60*
C/C1=C/C(=O)O[C@@H]2C[C@@H](CC[C@H](C)/C=C\CC1)O[C@@](O)(C1CSC(=O)N1)C2 (some centres undefined)	/	11%[60.1 µM]	/	/	/	/	/	/
